# Data: PubChem BioAssay (Tox21)
# Records with an inconclusive call do not appear. The source made the active and inactive calls. Calls follow the shape of the dose curve; as a rule, active = well fitted cell-killing curve with a large enough effect in the repeat runs; inconclusive = weak or mixed curves, or effect the other way; inactive = no such curve, though single readings can be large or run the other way.
# Experiment: qHTS assay for identifying genotoxic compounds that show differential cytotoxicity against isogenic chicken DT40 cell lines with known DNA damage response pathways - wild type cell line (AID 743012); also: nearly all actives have a fitted effect of over 60% in size
# Conditions: DT40 wild type chicken cells viability, CellTiter-Glo, 40 h; series mostly up to 68.4 µM
# Summary of the method: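 Using parental DT40 (300 cells/well), compounds delivered in DMSO incubate 40 h at 37 C/5% CO2. CellTiter-Glo reagent then stands 30 min at room temperature, and luminescence gives cell viability.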
# Potency is read from the fitted curve at half-maximal effect.
row,Compound,Potency
1,CCCCCCCCCCCCCCCC(=O)O[C@@H]1CC(C)=C(/C=C/C(C)=C/C=C/C(C)=C/C=C/C=C(C)/C=C/C=C(C)/C=C/C2=C(C)C[C@@H](OC(=O)CCCCCCCCCCCCCCC)CC2(C)C)C(C)(C)C1,inactive
2,CO[C@H]1C[C@@H]2CC[C@@H](C)[C@@](O)(O2)C(=O)C(=O)N2CCCC[C@H]2C(=O)O[C@H]([C@H](C)C[C@@H]2CC[C@@H](OC(=O)C(C)(CO)CO)[C@H](OC)C2)CC(=O)[C@H](C)/C=C(\C)[C@@H](O)[C@@H](OC)C(=O)[C@H](C)C[C@H](C)/C=C/C=C/C=C/1C,inactive
3,C=C1C(=O)O[C@H]2[C@H]1CC/C(C)=C\CC[C@@]1(C)O[C@@H]21,2.98 µM (active)
4,OCC(S)CS (stereo not given),16.8 µM (active)
5,CO[C@H]1C=CO[C@@]2(C)Oc3c(C)c(O)c4c(O)c(c(/C=N/N5CCN(C6CCCC6)CC5)c(O)c4c3C2=O)NC(=O)/C(C)=C\C=C[C@H](C)[C@H](O)[C@@H](C)[C@@H](O)[C@@H](C)[C@H](OC(C)=O)[C@@H]1C,3.35 µM (active)
6,O=C1CSC2(CCN(CCCN3c4ccccc4Sc4ccc(Cl)cc43)CC2)N1,5.96 µM (active)
7,NC(=O)C[C@@H](N)C(=O)O,inactive
8,CO[C@@]1(NC(=O)C2SC(=C(C(N)=O)C(=O)O)S2)C(=O)N2C(C(=O)O)=C(CSc3nnnn3C)CS[C@@H]21 (stereo not given in full),inactive
9,C#C[C@]1(O)CC[C@H]2[C@@H]3CCC4=CCCC[C@@H]4[C@H]3C(=C)C[C@@]21CC,13.3 µM (active)
10,CCOc1ccc(N=Nc2ccc(N)cc2N)cc1,23.7 µM (active)
